These results are taken from the supplement of paper PMC4206461.

Structures are written as SMILES.

The first experiment relates to Pseudomonas aeruginosa PA14 dppA1-A5 penta mutant + pBBR5.DppA1 (PA14_58350). As to the kind of experiment: respiration area under curve with compound as sole nitrogen source, 24 h (OmniLog AUC (arbitrary units)); higher = more respiration / better utilisation as nitrogen source, active = 2000 or more. On the procedure:
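Biolog Phenotype MicroArray plates PM6-PM8: each di/tripeptide is the sole nitrogen source. Tetrazolium reduction was read in the OmniLog for 24 h at 37°C and summarised as area under the respiration curve (arbitrary units). Values below 2000 count as no respiration. Strain is the SBP penta mutant complemented with DppA1 on a plasmid under its native promoter. Lys/His/Cys peptides are excluded.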
As to `CC(C)C[C@H](N)C(=O)N[C@H](CC(C)C)C(=O)O` (plate: PM8), the “respiration area under curve” value is 284 (inactive).
For `N[C@@H](CC(=O)O)C(=O)NCC(=O)O` (plate: PM8), the “respiration area under curve” value was 2620 (active).
Consider `C[C@@H](O)[C@H](N)C(=O)N1CCC[C@H]1C(=O)O` (plate: PM7), for which the “respiration area under curve” value is 10700 (active).

The test system of another experiment is Pseudomonas aeruginosa PA14 dppBCDF deletion mutant. Briefly: respiration area under curve with compound as sole nitrogen source, 24 h (OmniLog AUC (arbitrary units)); higher = more respiration / better utilisation as nitrogen source, active = 2000 or more; extreme values may be limits of the assay. The method, then: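 Biolog Phenotype MicroArray plates PM6-PM8: each di/tripeptide is the sole nitrogen source. Tetrazolium reduction was read in the OmniLog every 15 min for 24 h at 37°C and summarised as area under the respiration curve (arbitrary units). Values below 2000 count as no respiration. Strain is the dipeptide ABC transporter deletion mutant.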
As to `C[C@H](N)C(=O)N[C@H](C(=O)O)[C@@H](C)O` (plate: PM6), the “respiration area under curve” value was 1650 (inactive).
Still for that read-out and setting: as for `C[C@@H](O)[C@H](N)C(=O)NCC(=O)O` (plate: PM7), the figure is 0.75 (inactive); as for `CSCC[C@H](N)C(=O)N1CCC[C@H]1C(=O)O` (plate: PM7), 0 (inactive).
Consider `CSCCC(NC(=O)C(N)CC(C)C)C(=O)O` (configuration not stated) (plate: PM6), for which the “respiration area under curve” value was 686 (inactive).
For `N[C@@H](CCC(=O)O)C(=O)N[C@@H](Cc1c[nH]c2ccccc12)C(=O)O` (plate: PM6), the “respiration area under curve” value was 728 (inactive).
For the molecule `NC(N)=NCCC[C@H](N)C(=O)N[C@@H](Cc1c[nH]c2ccccc12)C(=O)O` (plate: PM6), the “respiration area under curve” value was 7640 (active).
Still for that read-out and setting: next, `NCC(=O)N[C@@H](CC(N)=O)C(=O)O` (plate: PM8): 13800 (active); `C[C@H](N)C(=O)N[C@@H](CCC(=O)O)C(=O)O` (plate: PM6): 3750 (active); `CC(C)C[C@H](NC(=O)CN)C(=O)O` (plate: PM6): 0 (inactive).
In the case of `CC[C@H](C)[C@H](N)C(=O)N[C@@H](CO)C(=O)O` (plate: PM6), the “respiration area under curve” value was 156 (inactive).
With `N[C@@H](Cc1ccc(O)cc1)C(=O)NCC(=O)O` (plate: PM7), the “respiration area under curve” value was 3760 (active).
As to `CSCC[C@H](N)C(=O)N[C@@H](CC(=O)O)C(=O)O` (plate: PM7), the “respiration area under curve” value was 1590 (inactive).
Consider `NCC(=O)N[C@@H](CO)C(=O)O` (plate: PM6), for which the “respiration area under curve” value was 2360 (active).
Still for that read-out and setting: as for `CC(C)[C@H](NC(=O)[C@@H](N)CC(=O)O)C(=O)O` (plate: PM6), the figure is 524 (inactive); as for `CC(C)[C@H](N)C(=O)N[C@@H](CCC(=O)O)C(=O)O` (plate: PM8), 0 (inactive).
On the same count and under the same terms, next, `N[C@@H](Cc1ccccc1)C(=O)N[C@@H](CO)C(=O)O` (plate: PM7): 1830 (inactive); `CC(C)C[C@H](N)C(=O)N[C@H](CC(C)C)C(=O)O` (plate: PM8): 0 (inactive); `C[C@@H](NC(=O)CN)C(=O)O` (plate: PM8): 0 (inactive).
The same measure, in the same setting: next, `NC(=O)CC[C@H](N)C(=O)NCC(=O)O` (plate: PM6): 2500 (active).
`CC(C)[C@H](N)C(=O)N[C@@H](CC(=O)O)C(=O)O` (plate: PM7): the “respiration area under curve” value was 18 (inactive).
As to `C[C@@H](N)C(=O)NCC(=O)NCC(=O)O` (plate: PM8), the “respiration area under curve” value is 0 (inactive).
`CC(C)C[C@H](N)C(=O)N[C@@H](Cc1ccccc1)C(=O)O` (plate: PM6): the “respiration area under curve” value was 3930 (active).
For the molecule `CC[C@H](C)[C@H](NC(=O)[C@@H](N)CCCN=C(N)N)C(=O)O` (plate: PM6), the “respiration area under curve” value was 8310 (active).
In the case of `N[C@@H](CC(=O)O)C(=O)NCC(=O)O` (plate: PM8), the “respiration area under curve” value was 0 (inactive).
On the same count and under the same terms, as for `CC(C)C[C@H](NC(=O)[C@@H](N)CC(=O)O)C(=O)O` (plate: PM6), the figure is 0 (inactive); as for `C[C@@H](O)[C@H](N)C(=O)N[C@@H](CO)C(=O)O` (plate: PM8), 0 (inactive); as for `CC(C)C(N)C(=O)NC(CO)C(=O)O` (configuration not stated) (plate: PM8), 844 (inactive).
As for `CC(C)C[C@H](NC(=O)[C@H](CC(C)C)NC(=O)[C@@H](N)CC(C)C)C(=O)O` (plate: PM8), the “respiration area under curve” value is 1800 (inactive).
For `N[C@@H](CO)C(=O)N[C@@H](Cc1ccc(O)cc1)C(=O)O` (plate: PM7), the “respiration area under curve” value was 1890 (inactive).
As for `NC(N)=NCCC[C@H](N)C(=O)N[C@@H](CO)C(=O)O` (plate: PM6), the “respiration area under curve” value is 8440 (active).
As for `C[C@@H](O)[C@H](N)C(=O)N[C@@H](CCC(=O)O)C(=O)O` (plate: PM7), the “respiration area under curve” value was 34.2 (inactive).
On the same count and under the same terms, next, `CSCCC(N)C(=O)NC(CCSC)C(=O)O` (configuration not stated) (plate: PM7): 0 (inactive); `CC[C@H](C)[C@H](N)C(=O)N[C@@H](Cc1ccccc1)C(=O)O` (plate: PM6): 52.2 (inactive); `C[C@@H](O)[C@H](N)C(=O)N1CCC[C@H]1C(=O)O` (plate: PM7): 0 (inactive).
